An excerpt weighted towards active compounds, which were near 6.2% of everything screened.
RORg inh – blocks mouse ROR gamma transcriptional activity; P51450; Drosophila S2 Gal4-RORgamma UAS-luciferase reporter, 20 h; Potency, µM (doses to about 53.6 µM), for inactives: top-dose activity change, negative = inhibition, actives largely listed as inhibitors; 310,000 tested, 5.4% active; AID 2551; also: nearly all actives have a fitted effect of over 60% in size
Target sequence (P51450 whole entry, looked up, the tested form may be a part): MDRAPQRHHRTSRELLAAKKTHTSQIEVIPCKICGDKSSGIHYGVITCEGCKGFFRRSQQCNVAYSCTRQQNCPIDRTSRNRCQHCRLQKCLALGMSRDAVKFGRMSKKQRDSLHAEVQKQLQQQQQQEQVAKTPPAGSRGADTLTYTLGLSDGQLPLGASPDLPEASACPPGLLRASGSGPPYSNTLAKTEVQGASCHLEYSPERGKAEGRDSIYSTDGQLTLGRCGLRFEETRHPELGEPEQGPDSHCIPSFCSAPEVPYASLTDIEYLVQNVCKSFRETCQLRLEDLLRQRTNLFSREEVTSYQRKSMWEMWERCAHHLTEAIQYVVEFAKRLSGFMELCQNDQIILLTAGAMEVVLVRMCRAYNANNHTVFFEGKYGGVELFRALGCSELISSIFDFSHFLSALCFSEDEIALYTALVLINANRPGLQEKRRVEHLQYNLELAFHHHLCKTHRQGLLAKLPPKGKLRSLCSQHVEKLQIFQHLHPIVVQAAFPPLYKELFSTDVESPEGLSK
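Stable Schneider cell line, Gal4 DNA-binding domain fused to ROR gamma, UAS-luciferase. Cmpd 1 hr RT → CuSO4 700 uM final → 20 hr RT → luciferase reagent 10 min → luminescence.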
KinaseGlo FLuc – blocks Kinase-Glo luciferase, a counter-screen artifact | Q27757 | Kinase-Glo luciferase, ATP luminescence, 8 min | Potency, µM (highest dose often 38.3 µM), for the others: at the highest dose activity change, negative = inhibition, usual class: inhibitors | 200,000 tested, 0.28% active; also: nearly all actives have a fitted effect of over 60% in size
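Luminescence was the read-out, taken after 8-minute incubation at ambient temperature. Luciferase turned over luciferin with 10 uM ATP in imidazole pH 7.2 buffer containing KCl, MgCl2, Tween 20 and BSA.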
VP16 counter – Gal4-VP16 reporter inhibition counter-screen | Drosophila S2 Gal4-VP16 UAS-luciferase, luminescence, 20 h | Potency, µM (top dose mostly 53.6 µM), for inactives: top-dose activity, negative = inhibition, most hits filed as inhibitors | 310,000 tested, 3.5% active | AID 2546;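 also: Gal4-VP16 expression switched on by copper sulfate through the metallothionein promoter; nearly all actives have a fitted effect of over 50% in size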
* hit, by the source's call; [ ] = another dose, or the depositor's remark. Calls follow the shape of the dose curve; as a rule, active = well fitted curve in the direction sought with a large enough effect; inconclusive = small, poorly fitted or top-dose-only effect, or another doubt; inactive = no such curve, though single readings can be large; an effect the other way counts as inactive or inconclusive. % is scaled to controls: 0 for no effect and ±100 for the full control effect; potency is read from the fitted curve at half-maximal effect.

Screening COCCCNC(=S)NNC(=O)c1ccc(C(C)(C)C)cc1 returned RORg inh -42.3% and VP16 counter -20.2%.
O=C(N/N=C/c1ccccn1)c1cc(-c2cccc3ccccc23)n[nH]1 was read as RORg inh -36.9%, KinaseGlo FLuc 1.2% and VP16 counter 12.7%.
`CCOc1ccccc1/C=N/n1c(C2CCCCC2)n[nH]c1=S` gave RORg inh 4.47µM* and VP16 counter inconclusive.
`Cc1nn(C(C)C(=O)NCc2ccco2)c(=O)c2nn(-c3ccccc3)c(C)c12` (stereo not drawn) gave RORg inh 17.9% and VP16 counter 2.7%.
O=C(CCCN1C(=O)/C(=C\c2ccco2)SC1=S)Nc1ccc(O)cc1C(=O)O was read as RORg inh 11.2µM* and VP16 counter 14.1µM*.
For CCC(C(=O)NCCCc1ccccc1)n1nc(C)c2c(C)n(-c3ccccc3)nc2c1=O (stereo not drawn) the results were RORg inh 4.3% and VP16 counter 0.1%.
`COc1ncc2nc(-c3ccc(F)cc3)c(=O)n(CCc3ccccc3)c2n1` gave RORg inh -1.4% and VP16 counter -0.5%.
`C=CCNC(=S)N/N=C/c1cn(-c2ccccc2)nc1-c1ccc(OC)cc1` gave RORg inh 0.708µM*, KinaseGlo FLuc 0.4% and VP16 counter 1.26µM*.
`Cc1cc(C(=O)Nc2ccc3c(c2)OCCO3)ccc1[N+](=O)[O-]` gave RORg inh 21.1%[1.91 µM] and VP16 counter inconclusive.
`Cc1c(Cl)c(S(N)(=O)=O)cc(S(N)(=O)=O)c1NC(=O)c1ccc(Cl)cc1` gave KinaseGlo FLuc -2.5%[7.66 µM].
For FC(F)Oc1ccc(NC(=S)NCc2nc3ccccc3[nH]2)cc1 the results were RORg inh -42.9%, KinaseGlo FLuc -0.8% and VP16 counter -20.6%.
`CN(C)CCN(Cc1ccco1)S(=O)(=O)c1ccc(-c2ccc(=O)[nH]n2)s1` gave RORg inh -12.0% and VP16 counter 5.2%.
For C[C@@H](O)[C@H]1C(=O)N2C(C(=O)O)=C(S[C@@H]3CN[C@H](C(=O)N(C)C)C3)[C@H](C)[C@H]12 the results were RORg inh 2.6%[16.9 µM], KinaseGlo FLuc -1.3%[17.1 µM] and VP16 counter -0.8%[17 µM].
For COC(=O)c1cc(OC)c(OC)cc1NC(=O)c1cc(OC)cc(OC)c1 the results were RORg inh -7.9%, KinaseGlo FLuc 0.9% and VP16 counter -2.4%.
For COc1cccc([C@@H]2Oc3ccc(Br)cc3C[C@H]2OC(=O)NS(=O)(=O)c2ccc(C)cc2)c1 the results were RORg inh -11.9%, KinaseGlo FLuc 0.2% and VP16 counter -15.6%.
Screening O=S(=O)(Nc1nc2ccccc2nc1NCc1ccco1)c1ccccc1 returned RORg inh 19.8%, KinaseGlo FLuc 3.9% and VP16 counter 4.8%.
CC(=O)CCSc1ncnc2sc(-c3ccccc3)cc12 was read as RORg inh -4.3% and VP16 counter 6.3%.
`O=C(NC(=S)NC1CCCc2ccccc21)c1ccco1` (stereo not drawn) gave RORg inh 7.08µM*, KinaseGlo FLuc 1.9% and VP16 counter inconclusive.
`CCCc1ccc(-c2cc(C(=O)NC3=NCCS3)c3ccccc3n2)cc1` gave RORg inh 1.78µM* and VP16 counter 1.58µM*.
For CC(=O)NCCn1c(C)cc2ccccc21 the results were RORg inh -6.1%, KinaseGlo FLuc 1.3% and VP16 counter 2.8%.
For O=C(O)c1cc(-c2ccc(/C=N/NC(=S)Nc3ccccc3)o2)ccc1Cl the results were RORg inh 11.2µM*, KinaseGlo FLuc 2.2% and VP16 counter 2.0%[10 µM].
C/C(=N\NC(=O)C1CC1)c1cccnc1 was read as RORg inh -0.2%, KinaseGlo FLuc -2.9% and VP16 counter -7.2%.
CCCS(=O)(=O)c1nc(S(=O)(=O)c2ccc(C)cc2)c(N2CCCC(C)C2)s1 (stereo not drawn) was read as RORg inh 9.0% and VP16 counter 5.9%.
For CC(C)(C)c1ccc(NNC(=O)C2CCC2)cc1 the results were RORg inh -4.9% and VP16 counter 11.9%.
Screening CCN1CCN(C(=O)CCc2nnc(CCc3ccc(OC)cc3)o2)[C@@H](C)C1=O returned RORg inh 17.6% and VP16 counter -0.5%.
CCOc1ccc(S(=O)(=O)O)c2cccnc12 was read as RORg inh -18.9% and VP16 counter -18.1%.
`O=[N+]([O-])c1cc([N+](=O)[O-])c2cccnc2c1Oc1ccccc1O` gave RORg inh 17.8µM* and VP16 counter inconclusive.
Cc1cc2c(c(=O)n1Cc1cccnc1)C(Cc1ccccc1)C(C#N)=C(N)O2 (stereo not drawn) was read as RORg inh inconclusive and VP16 counter 14.1µM*.
For CCOC(=O)c1nnc(-c2ccccc2)nc1Oc1ccccc1Cl the results were RORg inh 4.47µM*, KinaseGlo FLuc 0.0% and VP16 counter 5.01µM*.
For CCOC(=S)SCc1cn2cccc(C)c2n1 the results were RORg inh 14.1µM*, KinaseGlo FLuc -0.3% and VP16 counter -26.9%.
CC[C@@H](C)[C@@H](CO[C@@H](Cc1ccccc1)C(=O)N[C@@H](CCS(C)(=O)=O)C(=O)OC(C)C)NC[C@@H](N)CS was read as RORg inh -1.5% and VP16 counter -1.6%.
`C[C@](N)(COP(=O)(O)O)C(=O)O` gave RORg inh -14.6%, KinaseGlo FLuc 2.7% and VP16 counter -16.1%.
For CCCCn1c(Nc2ccccc2)nc2ccccc21 the results were RORg inh -30.5%, KinaseGlo FLuc -5.2% and VP16 counter -4.2%.
Screening CCOC(=O)c1cc(-c2ccc(OC)cc2)nc2c1c(C)nn2CCC(N)=S returned RORg inh 4.47µM*, KinaseGlo FLuc 0.7% and VP16 counter inconclusive.
`COc1cc(-n2nnnc2SC)c(OC)cc1Cl` gave RORg inh -2.9%, KinaseGlo FLuc 0.2% and VP16 counter 18.3%.
Screening C/C(=C\C(=O)c1ccccc1)Nc1ccc2c(c1)OCO2 returned RORg inh -10.8%, KinaseGlo FLuc -2.6% and VP16 counter 18.7%.
COc1c(Cl)ccc(Cl)c1C(=O)NC(=S)N1CCOCC1 was read as RORg inh 3.55µM*, KinaseGlo FLuc 1.3% and VP16 counter 11.2µM*.
For O=C(N/N=C1\CCc2ccccc21)c1ccccc1O the results were RORg inh inconclusive, KinaseGlo FLuc 10µM* and VP16 counter inconclusive.
Cc1cc(C)n(-c2nc(NCCCN(C)C)c3c4c(sc3n2)COC(C)(C)C4)n1 was read as RORg inh inconclusive and VP16 counter 0.7%.
For CCOC(=O)Cn1c(CN2CCc3ccccc3C2)nc2c1c(=O)n(C)c(=O)n2C the results were RORg inh -30.7%, KinaseGlo FLuc 6.2% and VP16 counter 3.98µM*.
Screening COc1cccc2cc(C(=O)NCc3ccccc3Cl)c(=O)oc12 returned RORg inh 13.4% and VP16 counter 29.7%.
For CC(c1ccc(Cl)cc1)n1c(-c2ccc3ccccc3n2)n[nH]c1=S (stereo not drawn) the results were RORg inh 1.78µM*, KinaseGlo FLuc -0.3% and VP16 counter 4.47µM*.
For [O-]/C(=C(\C(=S)Nc1ccc(SC(F)F)cc1)[n+]1ccccc1)c1cc(Cl)ccc1Cl the results were RORg inh inconclusive, KinaseGlo FLuc 0.0% and VP16 counter -0.6%.

Source: PubChem BioAssay
